Hits are enriched below; roughly 3.7% of the tested compounds scored in any of these assays.
BoNT F protease: blocks Botulinum neurotoxin F light chain protease; Multiplex microsphere protease cleavage assay, flow cytometry; inhibition, % at 10 µM; 360,000 compounds, 0.22% hits; in the data active means inhibition above about 35%, passing the limit was not always enough; inconclusive means no clear call, values can overlap the other calls; further: plate controls were buffer without enzyme for full effect and enzyme alone for no effect
BoNT A protease: blocks Botulinum neurotoxin A light chain protease | AID 588499 | 360,000 compounds, 0.17% hits | multiplex microsphere protease substrate cleavage, flow cytometry | inhibition, % at 10 µM; further: plate controls were buffer without enzyme for full effect and enzyme alone for no effect
Anthrax LF prot: inhibitors of Bacillus anthracis lethal factor protease | 360,000 compounds, 0.12% hits | multiplex microsphere protease cleavage assay, LF | AID 588501 | inhibition, % at 10 µM | P15917; further: plate controls were buffer without enzyme for full effect and enzyme alone for no effect
Target sequence (P15917 whole entry, looked up): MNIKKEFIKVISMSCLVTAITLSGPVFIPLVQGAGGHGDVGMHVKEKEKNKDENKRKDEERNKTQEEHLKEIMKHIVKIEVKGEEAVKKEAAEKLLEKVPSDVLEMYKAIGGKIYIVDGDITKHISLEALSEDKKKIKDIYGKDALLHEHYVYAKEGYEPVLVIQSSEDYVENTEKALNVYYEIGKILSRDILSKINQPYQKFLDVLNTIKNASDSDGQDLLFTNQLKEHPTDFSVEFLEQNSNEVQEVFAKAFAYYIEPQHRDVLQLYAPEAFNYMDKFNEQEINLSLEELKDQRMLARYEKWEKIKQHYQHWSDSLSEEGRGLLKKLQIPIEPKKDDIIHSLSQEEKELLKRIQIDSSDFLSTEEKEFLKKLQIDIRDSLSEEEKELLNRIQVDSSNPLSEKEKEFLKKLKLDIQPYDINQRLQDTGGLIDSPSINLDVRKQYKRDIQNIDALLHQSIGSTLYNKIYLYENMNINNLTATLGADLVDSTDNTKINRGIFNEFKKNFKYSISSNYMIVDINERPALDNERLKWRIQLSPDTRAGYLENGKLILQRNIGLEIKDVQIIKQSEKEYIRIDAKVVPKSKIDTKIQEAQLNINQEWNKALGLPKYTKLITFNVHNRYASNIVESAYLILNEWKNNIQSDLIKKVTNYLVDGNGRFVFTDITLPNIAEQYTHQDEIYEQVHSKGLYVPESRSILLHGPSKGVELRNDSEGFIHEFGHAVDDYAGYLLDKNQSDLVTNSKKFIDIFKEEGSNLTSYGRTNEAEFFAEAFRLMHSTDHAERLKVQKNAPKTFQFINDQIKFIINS
MazF activator: MazEF (E. coli) toxin RNase activation; P0AE70; FAM/BHQ RNA-DNA oligo cleavage fluorescence, 5 h; activation, % at 20 µM; 350,000 compounds, 0.32% hits; AID 504720; in the data active means activation above about 50%
Autofluor counter: compound fluorescence in toxin protease inhibitor counterscreen | compound autofluorescence counterscreen, microsphere flow cytometry; hits give high values | fluorescence intensity (concentration not given with the values) | 360,000 compounds, 3.1% hits; in the data active means fluorescence intensity above about 16000; inconclusive means no clear call, values can overlap the other calls
Active calls of the source: *; ? = inconclusive; . = no result shown; ! = not confirmed by another sample. Unless noted, no stated cut-off is given here; in the data, active means inhibition above about 30%; inconclusive means no clear call, values can overlap the other calls; inactive means below that.

SMILES	BoNT F protease	BoNT A protease	Anthrax LF prot	MazF activator	Autofluor counter
O=S(=O)(Nc1ncccc1O)c1ccc(Cl)cc1	-2.9	?	-1.3	0.5	23828*
O=C(C1=C(O)C(=O)N(CCN2CCOCC2)C1c1cccnc1)c1cc2ccccc2o1 (centres undefined)	-4.0	-1.0	-2.9	-10.5	19706*
O=C(CSc1ccccc1F)NC(=O)c1ccccc1Br	0.7	-0.4	-0.2	-10.2	3845
Cc1ccc(CNc2ccc3c(c2)OCO3)cc1	-24.3	16.7	-17.2	59.3*	15077
CCN(CC)C(=O)C1CCCN(Cc2ccc(F)c(F)c2)C1 (centres undefined)	0.0	2.3	-1.7	1.4	11009
Cc1ccc(S(=O)(=O)NCCCNC(=O)N2CCOCC2)cc1	-10.4	-1.3	-15.7	7.0	9012
Cc1ccc2cc(NC(=O)C3(C)CCN(C)C3)ccc2n1 (centres undefined)	-2.0	-0.3	2.9	.	3849
CCC(C)c1ccccc1NC(=S)Nc1cccnc1 (centres undefined)	-42.9	-3.9	-11.8	3.0	4026
COc1cc2c(C#N)c(N3CCCC3)nc(N)c2c(N)n1	-16.8	3.5	-3.6	90.4*!	3435
CCOc1ccccc1-c1nn2c(Cc3ccccc3)nnc2s1	-17.2	-13.7	-3.2	-5.1	19404*
COc1cc(NC(=O)C(F)(F)F)cc(OC)c1	-4.8	-0.9	-2.9	12.3	16433*
CC(=O)Nc1ccc(OC(=O)N2CCCCC2)cc1	-0.8	0.2	-0.4	1.5	22883*
C[C@H](CO)N1C[C@H](C)[C@H](CN(C)S(C)(=O)=O)OCc2cnnn2CCCC1=O	-1.4	0.1	-3.5	68.0*	3016
Cc1cccc(NC(=O)c2cnc3n(c2=O)CCS3)c1	-2.5	?	-4.2	0.9	20823*
CNC(=O)c1cc2cccc(OC)c2oc1=O	-9.1	0.0	0.6	-15.8	2469
C[C@@H](c1ccccc1)N1C[C@@H](COCc2ccccc2)Oc2cc(N3CC[C@@H](N(C)C)C3)ccc2S1(=O)=O	-16.4	-1.2	-13.9	.	6174
CC12CC3(C)CC(C)(C1)CC(C(=O)Nc1nn[nH]n1)(C2)C3	1.0	0.4	-0.1	-1.5	8014
Cc1ccc(C(=O)CCC(=O)NC2=NCCS2)cc1	-6.2	-2.5	-2.9	0.0	?
O=c1[nH]c(SCCc2ccccc2)nc2c1CCC2	-1.3	-0.3	-1.7	.	3035
COc1ccc(-c2cc(C(=O)N3CCCc4ccccc43)no2)cc1OC	0.6	0.6	-1.3	-2.9	22113*
Cc1ccc(N(Cc2ccccc2)C(=O)c2ccc(S(=O)(=O)N3CCOCC3)cc2)cc1	-176.7	-120.8	-23.7	-3.2	27784*
CSCC[C@H](NC(=O)c1cccnc1)c1nnc2ccccn12	3.3	-0.1	1.0	-9.7	4985
COc1ccccc1NC(=O)CSc1nnnn1-c1ccc(C(=O)O)cc1	-4.1	-0.7	-3.1	-15.9	4510
O=C1C(Cl)=C(NCCc2ccccc2)C(=O)N1CCc1ccccc1	-7.5	1.2	-2.6	69.7*	4587
CCCC1=C(C(=O)OCC)C(/C=C/c2ccccc2)n2ncnc2N1 (centres undefined)	-6.3	?	0.6	0.9	21846*
SMILES	BoNT F protease	BoNT A protease	Anthrax LF prot	MazF activator	Autofluor counter
COC(=O)c1c(NC(=O)C2CCC2)sc(C(=O)N(C)C)c1C	-6.2	?	0.9	1.7	17349*
COc1ccc(N2CCN(S(=O)(=O)/C=C/c3ccccc3)CC2)cc1	3.5	-0.3	-0.4	-0.6	9166
Cc1cccc(NC(=S)N/N=C/c2ccc([N+](=O)[O-])s2)c1	19.7	87.9*	52.5*	9.5	3008
O=C(Nc1cccc2cccnc12)c1cccnc1	6.7	6.3	-1.2	4.5	18275*
COc1ccc(C)cc1Nc1n[n+](-c2ccccc2)c(-c2ccc(NC(C)=O)cc2)s1	-24.5	1.3	4.0	-6.6	4540
CCC(C)NC(=O)N[C@@H](CCSC)C(=O)OC (some centres undefined)	-4.0	-0.6	1.1	-0.8	10858
CC(C)(C)c1ccc(C(=O)NCc2nnc(SCC(=O)NCC3CCCO3)o2)cc1 (centres undefined)	8.1	-2.1	0.5	0.3	4597
O=C(Nc1ccccc1)c1ccc(NCC2CCCO2)c([N+](=O)[O-])c1 (centres undefined)	-4.5	-0.1	-3.5	4.6	2625
Cc1ccc(S(=O)(=O)CNC(=S)c2ccc3ccccc3c2)cc1	0.9	?	-1.1	0.8	22964*
CN(CCc1ccccn1)Cc1ccc(Cl)c(Cl)c1	?	-4.4	7.1	2.7	4055
CCc1cc(C(=O)NC(C)C2CCCO2)cs1 (centres undefined)	-1.7	-3.6	-1.3	0.3	6538
CCOC(=O)c1[nH]c(C)c(C(=O)NCc2ccccn2)c1C	-3.5	-2.6	-5.3	-2.5	21338*
CCOC(=O)c1cc2c(c(-c3cccc(C#Cc4ccc(OC)c(OC)c4)c3)n1)[C@@H](CCO)N(S(=O)C(C)(C)C)C2 (some centres undefined)	-12.4	-0.8	-4.8	.	6114
CCN1c2ccccc2NC2N=C(OC)C(c3ccccc3)C21 (centres undefined)	-10.7	?	0.5	5.6	25940*
COc1ccc(NC(=O)c2ccc(S(=O)(=O)N(C)c3ccccc3)cc2)cc1S(=O)(=O)N1CCOCC1	1.0	-0.4	-9.9	5.7	4008
N#CCSc1ccsc1C(=O)Nc1ccc(F)cc1	-4.8	-0.3	-2.1	-4.8	16375*
COc1ccc(CNC(=O)c2cn(Cc3ccc(S(=O)(=O)N(C)C)cc3)c(=O)s2)cc1	-7.7	-0.8	-11.6	.	4257
C(/C=C/c1ccccc1)=N/N1CCN(c2ccccc2)CC1	-9.7	?	-3.9	-4.8	17556*
O=C(Nc1ccc(NC(=O)c2ccccc2)c2ccccc12)c1ccccc1	-6.9	-0.5	-4.0	-1.4	3223
O=C(Cn1nc(C(F)F)cc1C(F)F)NNC(=S)Nc1ccc(Cl)cc1	-4.4	-4.1	-1.4	-0.9	23616*
CC1(C)C2([N+](=O)[O-])CN3CC1([N+](=O)[O-])CN(C2)C3c1ccccc1 (centres undefined)	5.5	3.5	0.9	-3.9	22107*
Cc1ccc2cc(C(c3nnnn3Cc3ccccc3)N3CCc4ccccc43)c(=O)[nH]c2c1 (centres undefined)	0.9	0.6	0.2	-6.9	11940
Cc1nnc(N2C(=O)C(O)=C(C(=O)c3ccco3)C2c2ccc(F)cc2)s1 (centres undefined)	2.2	1.4	4.6	2.4	4120
O=C(NCc1cccs1)c1ccccc1C(=O)NCc1cccs1	-5.3	?	1.0	6.8	23472*
CCOc1ccc(C(=O)NC(=S)Nc2ccc(N3CCC(C)CC3)cc2)cc1[N+](=O)[O-]	39.4*	-6.9	-10.6	1.7	14746
CC(OC(=O)CN1C(=O)NC2(CCCC2)C1=O)C(=O)c1ccccc1 (centres undefined)	-193.5	-129.1	-24.8	11.4	?
CCN(CC)CCNC(=O)Cc1nn(CC)c(=O)c2ccccc12	3.4	0.1	-0.3	2.1	10982
COC(=O)c1cnn(-c2ccc(F)cc2F)c1/C=N/NC(=S)NC(C)(C)C	?	-4.2	52.0*	6.0	3848

Assay outcomes as filed in PubChem BioAssay.
